Source: PubChem
An excerpt weighted towards active compounds, which were near 5.9% of everything screened.
S2 tox: viability counter-screen for ATXN expression inhibitors | 400,000 tested, 0.49% active | S2 cells (HEK-293 line with an ATXN2-luciferase reporter) viability, CellTiter-Fluor protease fluorescence, 24 h | AID 651635 | Potency, µM (highest dose often 56.7 µM), usual class: cytotoxic; note: nearly all actives have a fitted effect of over 40% in size
KB-V1 MDR tox: KB-V1 MDR subline cytotoxicity; KB-V1 MDR cells viability, CellTiter-Glo, 72 h; AID 1347076; 400,000 tested, 3.4% active; Potency, µM (series often up to 46.1 µM), most hits filed as cytotoxic; note: % is set by controls: 0 for no effect and ±100 for the full control effect; nearly all actives have a fitted effect of over 60% in size
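KB-V1 cells (P-gp-expressing MDR subline of KB-3-1) in phenol-red-free DMEM with 10% FBS were exposed to library compounds over a concentration series for 72 h at 37 degrees C. Viability read by CellTiter-Glo luminescence; concentration-effect curves fitted after normalization.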
KB-3-1 cytotox: kills parental KB-3-1 adenocarcinoma cells. AID 1347075. 400,000 tested, 1.4% active. Potency, µM (series often up to 46.1 µM), actives largely listed as cytotoxic. KB-3-1 viability, CellTiter-Glo ATP luminescence, 72 h; note: % is set by controls: 0 for no effect and ±100 for the full control effect; nearly all actives have a fitted effect of over 60% in size
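Parental KB-3-1 adenocarcinoma cells in phenol-red-free DMEM with 10% FBS were pin-treated with compounds at several concentrations, incubated 72 h at 37 °C, and viability read by CellTiter-Glo luminescence; concentration-effect curves were fitted after normalization.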
HepG2 tox: HepG2 cytotoxicity, counter-screen for TGF-b inhibitors | Potency, µM (series often up to 46.1 µM), without a hit: top-dose activity change, negative = cytotoxicity, most hits filed as cytotoxic | HepG2 CAGA-GFP viability, ATP luminescence, 18 h | 410,000 tested, 0.76% active
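CellTiter-Glo luminescence gave cytotoxicity after 18 hours at 37 degrees C. The cells were HepG2 CAGA-GFP in 1% FBS DMEM, stimulated with 500 pg/mL TGF-beta after compound addition. %Activity was normalised to no-cell wells (complete cell-killing) and DMSO (no toxicity), and curves were fitted and classified.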
ATXN2 expr inh: ATXN2 expression inhibition. HEK-293 ATXN2-luciferase reporter, luminescence, 24 h. Potency, µM (titrated, usually from 57 µM), without a hit: at the top dose activity change, negative = inhibition, most hits filed as inhibitors. 360,000 tested, 0.72% active. AID 1745845; note: % is set by controls: 0 for no effect and ±100 for the full control effect; nearly all actives have a fitted effect of over 55% in size
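ATXN2-luciferase reporter cells (luciferase flanked by upstream and downstream ATXN2 gene portions) were treated 24 h at 37 °C with compounds at up to 57 uM. SteadyGlo luminescence gave expression; GF-AFC fluorescence gave viability.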
TGFb inhibitor: inhibitors of TGF-b signaling | HepG2 CAGA-GFP TGF-b/SMAD3 reporter, GFP fluorescence, 18 h; TGF-beta stimulated, 500 pg/mL final | AID 588855 | Potency, µM (series often up to 46.1 µM), without a hit: at the top dose activity, negative = inhibition, usual class: inhibitors | 410,000 tested, 1.2% active; note: % is set by controls: 0 for no effect and ±100 for the full control effect; nearly all actives have a fitted effect of over 65% in size
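Cell-based qHTS in HEPG2 carrying a CAGA-GFP Smad reporter; compounds added before 500 pg/mL final TGF-beta, 18 h incubation at 37 degrees C, GFP fluorescence quantified per cell by imaging cytometry.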
Starred values were filed as active, the others as inactive; ! = repeats disagree. Calls come from the whole dose curve; as a rule, active = well fitted curve in the direction sought with a large enough effect; inconclusive = small, poorly fitted or top-dose-only effect, or another doubt; inactive = no such curve, though single readings can be large; an effect the other way counts as inactive or inconclusive. Potency is the fitted concentration of half-maximal effect.

Results for Cc1ccc(NC(=O)CN2CCSc3ccc(S(=O)(=O)N4CCCC4)cc32)cc1C ?
S2 tox: 14µM*; KB-V1 MDR tox: 10µM*; KB-3-1 cytotox: inconclusive; HepG2 tox: 0%; ATXN2 expr inh: -33%; TGFb inhibitor: inconclusive

Results for COc1ccc(SCCN2CCN(CCc3ccccc3)CCC2=O)cc1 ?
HepG2 tox: -2%; TGFb inhibitor: inconclusive

How did COc1ccc(CN(CCC(c2ccc3c(c2)OCO3)c2ccccc2OC)C(C)=O)cc1 (centres undefined) do in these assays?
HepG2 tox: -31%; TGFb inhibitor: 13µM*

What do the screens show for `CC(C)OC(=O)NCCOC(=O)Nc1cccc(Cl)c1`?
S2 tox: inactive; KB-V1 MDR tox: inactive; KB-3-1 cytotox: inconclusive; HepG2 tox: -26%; ATXN2 expr inh: 35%; TGFb inhibitor: -9%

How did COc1cccc(C2=NN(S(C)(=O)=O)C(c3cn(-c4ccccc4)nc3-c3cccs3)C2)c1 (centres undefined) do in these assays?
S2 tox: inactive; KB-V1 MDR tox: inactive; KB-3-1 cytotox: inactive; HepG2 tox: 4%; ATXN2 expr inh: 16%; TGFb inhibitor: -10%

What do the screens show for `Cn1c(=O)cc(OCC(=O)NC2CCCCC2)c2ccccc21`?
KB-V1 MDR tox: inactive; KB-3-1 cytotox: inactive; HepG2 tox: -13%; TGFb inhibitor: 11%

How did COc1ccc(-c2cn(Cc3cccc(OC)c3)nn2)cc1 do in these assays?
S2 tox: inactive; KB-V1 MDR tox: 10µM*!; KB-3-1 cytotox: inconclusive; HepG2 tox: -2%; ATXN2 expr inh: 25%; TGFb inhibitor: 7%

How did CCOc1cnn(-c2cc(Oc3ccc(C)cc3)ncn2)c(=O)c1Cl do in these assays?
S2 tox: inactive; KB-V1 MDR tox: inactive; KB-3-1 cytotox: inactive; HepG2 tox: 3%; ATXN2 expr inh: 3%; TGFb inhibitor: -6%

Results for CCCCCCCCCCCCCCCCCCNC(=O)OC1CCN(C(=O)OC[C@H](COC(=O)N(Cc2cccc[n+]2CC)C(=O)c2ccccc2OC)OC)CC1 ?
S2 tox: 35µM*; ATXN2 expr inh: 35µM*

How did O=c1c2cc(F)ccc2sn1-c1ccc(F)cc1 do in these assays?
KB-V1 MDR tox: inactive; KB-3-1 cytotox: inactive; HepG2 tox: -56%; ATXN2 expr inh: inconclusive; TGFb inhibitor: 16µM*

How did CCC(=O)Nc1sc2c(c1C(N)=O)CCN(C(C)=O)C2 do in these assays?
S2 tox: inactive; KB-V1 MDR tox: inactive; KB-3-1 cytotox: inactive; HepG2 tox: 8%; ATXN2 expr inh: 0%; TGFb inhibitor: 7%

What do the screens show for `Cc1ccc(-n2ncc3c(N4CCN(c5ccccc5)CC4)ncnc32)c(C)c1`?
S2 tox: inactive; KB-V1 MDR tox: 2.3µM*; KB-3-1 cytotox: inconclusive; HepG2 tox: -39%; ATXN2 expr inh: 0%; TGFb inhibitor: -6%

What do the screens show for `COc1c(C)cc(S(=O)(=O)N2CCOCC2)c(C)c1C`?
KB-V1 MDR tox: inconclusive; KB-3-1 cytotox: inactive; HepG2 tox: -24%; ATXN2 expr inh: -1%; TGFb inhibitor: 1%

How did CSc1nc2sc(-c3ccccc3)cc2c(=O)n1N do in these assays?
S2 tox: inconclusive; KB-V1 MDR tox: 9.2µM*; KB-3-1 cytotox: inconclusive; HepG2 tox: -8%; ATXN2 expr inh: inconclusive; TGFb inhibitor: -3%

Results for Fc1ccc(-c2nc3ccc(Br)cn3c2Cc2ccsc2)cc1 ?
S2 tox: inactive; KB-V1 MDR tox: inactive; KB-3-1 cytotox: inactive; HepG2 tox: -31%; ATXN2 expr inh: 25%; TGFb inhibitor: inconclusive

Results for C=CCNC(=S)Nc1sc2c(c1C(N)=O)CCCC2 ?
S2 tox: inactive; KB-V1 MDR tox: inactive; KB-3-1 cytotox: inactive; HepG2 tox: 11µM*; ATXN2 expr inh: -3%; TGFb inhibitor: -23%

How did O=C(CN1C(=O)c2ccccc2S1(=O)=O)N1CCN(c2ccccc2F)CC1 do in these assays?
S2 tox: inconclusive; KB-V1 MDR tox: inconclusive; KB-3-1 cytotox: inactive; HepG2 tox: -16%; ATXN2 expr inh: -25%; TGFb inhibitor: 5%

Results for Cc1nc2ccccc2n1CC(O)COC1CCCCC1 (centres undefined) ?
S2 tox: inactive; KB-V1 MDR tox: 16µM*; KB-3-1 cytotox: inactive; HepG2 tox: -5%; ATXN2 expr inh: -8%; TGFb inhibitor: 3%

How did Cc1ccc(Cn2c(-c3ccccc3)nc3ccccc32)cc1 do in these assays?
S2 tox: inconclusive; KB-V1 MDR tox: inactive; KB-3-1 cytotox: inactive; HepG2 tox: -21%; ATXN2 expr inh: 6%; TGFb inhibitor: -29%

How did COc1ccc(-c2cc(-c3ccccc3)nc(N3CCCC3)n2)cc1OC do in these assays?
S2 tox: inactive; KB-V1 MDR tox: 8.2µM*; KB-3-1 cytotox: inactive; HepG2 tox: -27%; ATXN2 expr inh: -2%; TGFb inhibitor: -1%

What do the screens show for `COc1cc(NC(=O)c2cc(-c3ccccc3)on2)cc(OC)c1OC`?
S2 tox: inactive; KB-V1 MDR tox: inconclusive; KB-3-1 cytotox: inconclusive; HepG2 tox: -18%; ATXN2 expr inh: inconclusive; TGFb inhibitor: 4%

Results for CC(C(=O)Nc1cc([N+](=O)[O-])ccc1Cl)N1CCN(c2ccccc2O)CC1 (centres undefined) ?
S2 tox: inactive; KB-V1 MDR tox: 10µM*; KB-3-1 cytotox: inconclusive; HepG2 tox: 4%; ATXN2 expr inh: 18%; TGFb inhibitor: inconclusive

Results for CCCCc1c(-c2ccccc2OC)ncn1CCc1ccc(OC)cc1 ?
KB-V1 MDR tox: 9.2µM*; KB-3-1 cytotox: inconclusive; ATXN2 expr inh: inconclusive

Results for CCn1c2ccccc2c2cc(Nc3cc(C)nc4ncnn34)ccc21 ?
S2 tox: inconclusive; KB-V1 MDR tox: inconclusive; KB-3-1 cytotox: 0.23µM*; HepG2 tox: -31%; ATXN2 expr inh: inconclusive; TGFb inhibitor: inconclusive

Results for COc1ccc(NC2=C(NCCO)C(=O)c3ccccc3C2=O)cc1 ?
S2 tox: inactive; KB-V1 MDR tox: 21µM*; KB-3-1 cytotox: inconclusive; HepG2 tox: -42%; ATXN2 expr inh: -5%; TGFb inhibitor: -12%
